A selection: hits, their analogues and other compounds. The true share with any hit is near 4.1%.
TIM10 inh = TIM10 yeast growth inhibition | S. cerevisiae TIM10 strain growth, BacTiter-Glo luminescence, 24 h | inhibition, % at 10 µM | actives 1.4% (n = 330,000) | AID 463195;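 active = inhibition of 40% or more at the single tested concentration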;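 note: wild-type TIM10 isogenic control strain grown at permissive 25 °C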
PfHsp90 yeast 2 = inhibits growth of yeast expressing Plasmodium falciparum Hsp90; S. cerevisiae expressing PfHsp90, BacTiter-Glo ATP, 48 h; yeast lacking PDR1 and PDR3 efflux regulators; inhibition, % at 9.4 µM; actives 0.32% (n = 310,000); AID 504621;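 active = every replicate shows inhibition above about 80%, whatever the replicate mean, limit read from the data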;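 note: 0% = DMSO neutral controls and 100% = 20 µM radicicol positive controls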
tim23-1 inh = growth inhibitors of tim23-1 mutant yeast; S. cerevisiae tim23-1 growth, BacTiter-Glo luminescence, 24 h; inhibition, % at 20 µM; actives 1.3% (n = 330,000);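 active = growth inhibition of the mutant yeast at or above 50%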;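 note: temperature-sensitive mutant grown at 25 °C; plate controls were DMSO-treated mutant yeast for no effect and medium wells lacking yeast for full effect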
tim10-1 inh = tim10-1 yeast growth inhibition | S. cerevisiae tim10-1 ts strain growth, BacTiter-Glo, 24 h | inhibition, % at 20 µM | actives 2.2% (n = 330,000);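 active = inhibition of at least 40%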;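 note: mutant grown at 25 °C; 0% = DMSO wells with yeast and 100% = wells holding no yeast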
NLRP3 yeast inh = inhibitors of NALP3 inflammasome in yeast. Yeast reconstituted NLRP3/ASC/caspase-1, beta-gal luminescence, 24 h. inhibition, % at 10 µM. actives 0.39% (n = 330,000). AID 2825;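 active = inhibition of 50% or more; inactive = inhibition below 50%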;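 note: plate controls were induced DMSO wells for no effect and uninduced yeast grown without galactose for full effect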
NALP1 inh = blocks the NALP1 inflammasome reconstituted in yeast; actives 0.61% (n = 280,000); S. cerevisiae NALP1/ASC/caspase-1 growth, X-gal OD620, 72 h; inhibition, % at 10 µM; in the data active = inhibition mostly above about 24%, no sharp cut-off; inactive = mostly below about 32%
tim10-1 confirm = confirmation of tim10-1 mutant yeast growth inhibitors | inhibition, % at 20 µM | AID 463213 | S. cerevisiae tim10-1 ts strain growth, BacTiter-Glo, 24 h | shares compounds with tim10-1 inh | actives 56% (n = 7,400);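 active = inhibition of yeast growth at or above a set limit in either of two repeat tests at 20 µM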;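 note: tim10-1 mutant grown at permissive 25 °C to find synthetic lethal compounds; 0% = DMSO yeast wells and 100% = medium wells without yeast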
* hit, by the source's call; nt = not tested or not shown.

SMILES	TIM10 inh	PfHsp90 yeast 2	tim23-1 inh	tim10-1 inh	NLRP3 yeast inh	NALP1 inh	tim10-1 confirm
N/C(=N\OC(=O)N1CCOCC1)c1ccc(Cl)cc1	17	-4	33	61*	13	19	49*
CC(=O)Nc1ccc(/C=N/Nc2nncc3ccccc23)cc1	nt	-6	nt	nt	nt	-10	nt
Cc1ccc(C)c(N2CCN(C(=O)C(Cc3ccccc3)n3cccc3)CC2)c1 (centres undefined)	15	0	35	27	7	4	nt
CC(=O)c1ccc(NC(=S)N2c3ccccc3CC2C)cc1 (centres undefined)	10	6	25	-19	15	0	nt
Cn1c(-c2ccc3c(c2)OCO3)cc(=O)c2ccccc21	0	-16	11	12	-1	8	nt
CNCCCOc1ccc(Cl)cc1C(C)(C)C	22	19	21	41*	19	-3	16
CC1=CC2=C(OC1N(C)C)c1cccc3cccc(c13)C2=O (centres undefined)	37	nt	14	47*	-30	-29	55*
COc1ccc(C(=O)Oc2cc(N)n(S(=O)(=O)c3ccc(C)cc3)n2)cc1	36	2	29	23	17	3	nt
O=C(CN1CCC(C(=O)c2ccc(Cl)cc2)CC1)Nc1ccc2c(c1)OCCO2	15	10	35	44*	12	1	25
COc1ccc(NC(=O)COc2ccc(/C=C/c3cc[n+](C)cc3)cc2OC)cc1	-10	4	-21	0	-17	-2	nt
Cc1cc(C)c(C(=O)c2cccs2)c(C)c1	nt	-27	nt	nt	nt	nt	nt
COC(=O)C1=C(C)NC(=O)NC1c1ccco1 (centres undefined)	-10	2	8	12	5	16	nt
O=C(COC(=O)CC1CC2CCC1C2)NCc1ccc(F)cc1 (centres undefined)	3	nt	22	5	9	nt	nt
N#CCc1nn2c(-c3ccccc3)ccnc2c1C#N	10	-23	30	43*	-8	6	28
Cc1cccc(C)c1OCC(=O)N=Nc1c(O)[nH]c2ccc(Br)cc12	32	-19	31	53*	6	-7	35*
CC1CCN(C(=O)CCc2ccc(Oc3cc([N+](=O)[O-])cc([N+](=O)[O-])c3)cc2)CC1	29	-4	46	51*	33	-37	41*
C/C(=C/c1ccccc1)C(=O)N1CCN(c2ccccc2F)CC1	-13	-17	25	6	5	14	nt
COc1cccc(CN2CCC(C(=O)Nc3ccc(-c4cccc(C)c4)cc3)CC2)c1O	1	-13	-10	0	33	16	nt
O=[N+]([O-])c1ccc(N2CCCCCC2)c(S(=O)(=O)N2CCCCC2)c1	19	-7	45	48*	13	9	30
CN(C)S(=O)(=O)N1CCC(Oc2ccc(C(=O)NC3Cc4ccccc4C3)cc2)CC1	19	-17	29	44*	3	1	26
COc1ccccc1C(=O)Nc1ccc(C(=O)O)cc1	12	nt	14	-4	1	-17	nt
Cc1ccccc1N=Nc1c(C)[nH]n(C(N)=S)c1=O	31	18	31	41*	19	25	26
CCCCC(=O)Nc1ccc(NC(=S)NC(=O)CCCCl)cc1OC	35	-4	22	48*	17	31	39*
Cc1ccc(CSC2=Nc3ccccc3C3=NC(=O)CN23)cc1	14	19	36	-35	19	-16	nt
COC(=O)C1=C(C)N=C2SC(C#N)=C(N)N2C1c1ccc(OC)cc1 (centres undefined)	6	-13	0	1	15	20	nt
Cc1ccc2c(Cl)c(C)c(N3CCOCC3)nc2n1	nt	-7	nt	nt	nt	nt	nt
Cc1nc(-c2ccc(S(=O)(=O)Nc3ccccc3C)cc2)co1	13	-42	36	28	-8	14	nt
CN(c1ccc(C(=O)Nc2ccc3c(c2)OCO3)cc1)S(C)(=O)=O	-9	14	20	8	12	nt	nt
c1ccc2c(c1)ccc1nnc(SCc3ccc4c(c3)OCO4)n12	5	25	40	42*	30	-30	20
